According to ChEMBL document CHEMBL3988442, “University of Dundee, Small-Polar-MMV Screening Library” (2021):
Out of some 65,000 compounds screened, about 65 (0.1%) showed an effect of 50% or more. The sample as a whole holds a higher share of strong results than the screen did.

The molecules below were run against Tryptophan--tRNA ligase (Mycobacterium tuberculosis (strain ATCC 25618 / H37Rv)) (UniProt P9WFT3) (assay: Biochemical assay for Mt-TrpRS). Conditions: 10 µM.
Type: functional
Design: scale not given: direction of the effect not stated beside the values

Sequence of Tryptophan--tRNA ligase (Mycobacterium tuberculosis (strain ATCC 25618 / H37Rv)) (P9WFT3 whole entry): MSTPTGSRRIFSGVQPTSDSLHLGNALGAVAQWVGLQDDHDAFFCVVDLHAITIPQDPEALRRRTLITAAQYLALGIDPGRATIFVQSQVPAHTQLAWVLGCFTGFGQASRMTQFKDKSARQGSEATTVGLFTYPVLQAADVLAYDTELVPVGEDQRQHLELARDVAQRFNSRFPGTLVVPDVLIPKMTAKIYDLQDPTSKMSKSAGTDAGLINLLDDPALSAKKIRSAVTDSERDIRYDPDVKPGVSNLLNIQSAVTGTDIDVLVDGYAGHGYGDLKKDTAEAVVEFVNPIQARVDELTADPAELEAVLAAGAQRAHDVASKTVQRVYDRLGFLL

Structure (SMILES)	Percent Effect [%]
O=C(c1ccccn1)N1C[C@@H]2CC[C@H](C1)N(C(=O)CCN1CCCC1)C2	4.71
CC(=O)N1CCC1c1nc(-c2ccc(C)s2)no1 (stereo unspecified)	13.1
CC(C(=O)NCc1ccc(N2CCCC2)nc1)S(C)(=O)=O (stereo unspecified)	59.5
COc1ccccc1CN1CCC(c2nccc(C)n2)C1 (stereo unspecified)	22
Cn1ccnc1C(=O)N1C[C@@H]2CCN(c3cnccn3)C[C@@H]2C1	2.7
COCCN1C[C@H]2CCN(C(=O)Nc3ccccc3C)CC[C@H]2S1(=O)=O	-4.45
Cc1occc1C(=O)N1C[C@@H]2CCCO[C@@H]2[C@H](N(C)Cc2ccco2)C1	1.95
NC(=O)N1CCc2cc(C(=O)O)c(-c3ccsc3)nc2CC1	-4.21
CN(Cc1ccccc1)C(=O)CN1CCCC(Cn2cncn2)C1 (stereo unspecified)	5.08
Cc1ccc(CN2CC(C(=O)NC(C)C)C3(CCOCC3)C2)s1 (stereo unspecified)	0.402
O=S1(=O)CCC(N(Cc2nc3ccccc3o2)Cc2cccs2)C1 (stereo unspecified)	57
Cc1cnn(CC2CCCN2Cc2nc(C)c3ccccc3n2)c1 (stereo unspecified)	0.13
COCCN1CCC(NCc2cccc(F)c2)C1 (stereo unspecified)	-5.04
CC(C)N1[C@H](CN2CCCC2)C[C@@H]2CN(C(=O)c3ccoc3)CC[C@@H]21	0.0969
CC(C(=O)NCc1ccc(N2CCCCC2)nc1)S(C)(=O)=O (stereo unspecified)	-4.1
Cn1ncc2c(N3CCCN4CCC[C@H]4C3)nc(C(C)(C)C)nc21	2.18
Cc1ncsc1C(=O)NC1CCN(CCC#N)CC1	57.5
CC(C)N1[C@@H](C(=O)NCCN(C)C)C[C@H]2CN(c3ncccn3)C[C@H]21	5.77
CCc1cnc(N2C[C@H]3C[C@H](C(=O)NC4CCC4)[C@@H](C2)O3)nc1	-1.02
COc1ccc(C(=O)N2CCO[C@H]3[C@@H](OCC4CC4)CC[C@@H]32)cc1F	-0.755
Cc1ncoc1C(=O)N1C[C@H]2CCC[C@@]2(COCc2cccnc2)C1	1.59
c1cnc(-c2nc(CN3CCn4c(nnc4C4CC4)C3)cs2)nc1	-3.46
CCc1nnc(CN2CCCCC2Cn2cncn2)o1 (stereo unspecified)	75.1

Structure (SMILES)	Percent Effect [%]
CNC(=O)N1CC[C@@H]2CN(CCc3cccc(OC)c3)S(=O)(=O)[C@@H]2CC1	-3.31
COc1ccc(CN2C[C@@H]3OCCN(CC4CCCO4)[C@@H]3C2)cc1 (stereo partly specified)	4.27
O=C(C1=CCCC1)N1CCO[C@H]2[C@@H](OCC3CC3)CC[C@@H]21	0.105
CCn1cnnc1C1CCN(C(=O)c2cc3c(s2)CCCC3)CC1	-7.73
COc1ccccc1OCCc1nnc(NC(=O)C2CC23CCC3)s1 (stereo unspecified)	72.7
O=C(NCC1=CCCCC1)C(c1cccnc1)N1CCCC1 (stereo unspecified)	51
Cc1nn(C)c2c(=O)n(CC(=O)NCCC3=CCCCC3)ccc12	2.33
CCN(CC)S(=O)(=O)N1CCCC1c1cccc(Nc2ncc(C)s2)n1 (stereo unspecified)	1.88
Cc1ccc(-c2noc(C3CCN3C(=O)c3ccn(C)n3)n2)s1 (stereo unspecified)	-4.63
CC(NCc1c(C(C)C)nn(C)c1N1CCOCC1)C(=O)N(C)C (stereo unspecified)	71.4
COc1c(CNC2CCN(c3ccccn3)CC2)c(C(C)C)nn1C	1.1
Cc1c[nH]c(CN2CC[C@@]3(O)CCN(C(=O)C4CCC4)C[C@H]3C2)n1	1.37
c1ccc(Cc2nnc(CN3CCCCC3Cn3cncn3)o2)cc1 (stereo unspecified)	-0.0684
Cc1ncc2c(n1)CN(CC(=O)Nc1cc(C)on1)CC2	0.514
Cc1csc(C(=O)NCCN2CCC(c3cccs3)CC2)c1	0.44
CCN(CC1CCOC1)C(=O)c1ccc(N2CCOCC2)c(F)c1 (stereo unspecified)	18.7
O=C(NCC1=CCCCC1)C(c1cccnc1)N1CCOCC1 (stereo unspecified)	-0.187
CN(Cc1ccco1)[C@@H]1CN(Cc2ccc(F)cc2)[C@@H]2CCCO[C@H]12	-5.38
Cc1ncsc1C(=O)N(Cc1ccccn1)C1CC1	75.1
COc1cccc(OC)c1CNC(Cc1ccsc1)c1ccc(C)cn1 (stereo unspecified)	-1.02
Cc1cnn(CC2CCCN2Cc2nc(N)c3ccccc3n2)c1 (stereo unspecified)	57.9
Cc1ncsc1C(=O)NC1CCN(CCCC#N)CC1	-4.15
N#Cc1ccsc1N1CCC(Sc2ccncc2)C1=O (stereo unspecified)	4.7

Structure (SMILES)	Percent Effect [%]
Cc1nnc2n1CCN(CC(=O)N1CCc3ccccc3C1)C2	18.8
CCn1ncc(CN2CCC(c3ncc(Cl)cc3S(C)(=O)=O)CC2)c1C	-1.24
Cc1ncsc1C(=O)N(Cc1cccs1)C1CC1	-1.87
O=C(NCc1ccco1)[C@@H]1CCO[C@@H]2CCN(c3ncccn3)C[C@@H]21	3.59
CN(Cc1cnn(C)c1)C(=O)CN1CCCC(Cn2cncn2)C1 (stereo unspecified)	85.4
O=C(c1ccnnc1)N1C[C@H](OCC2CCOCC2)[C@H]2OCCC[C@H]21	-0.419
O=C(CC1CC1)N1CCC2(CC1)CN(Cc1cccnc1)C(=O)CO2	-3.48
Cn1cnnc1C1CCN(C(=O)c2cc3c(s2)CCC3)CC1	-1.59
CCc1nnc2n1CCN(Cc1csc(-c3ncccn3)n1)C2	1.94
N#Cc1ccc(S(=O)(=O)NC(=O)C2CC(c3ccccc3)=NO2)cc1 (stereo unspecified)	0.0809
COCC(=O)N1C[C@@H](c2cccc(F)c2)[C@H]2[C@H]1CCCCCN2C(C)=O	9.95
CC(=O)N1CCC(C(=O)N2CCC2c2nc(-c3ccc(C)s3)no2)CC1 (stereo unspecified)	56.7
COc1ccc(Cc2nnc(NC(=O)C3CC34CCC4)s2)cc1OC (stereo unspecified)	1.5
CCN1C[C@@H]2[C@@H](OC)CCN(C(=O)c3cc(C)nn3CC)[C@@H]2C1	-1.95
CN(Cc1cccnc1)C[C@H]1OC[C@@H]2CCN(C(=O)C3CC3)C[C@@H]21	-1.23
CCN(CC1CCOC1)C(=O)c1cc(F)ccc1N1CCN(C)CC1 (stereo unspecified)	68.2
Cc1ncsc1C(=O)N(Cc1ccccc1)C1CC1	-6.55
CNC(=O)[C@@H]1COC[C@H]2CN(C(=O)c3cccc(OC)c3)C[C@H]21	1.06
O=C([C@H]1CN(Cc2nccs2)C[C@H]2OCC[C@@H]12)N1CCCC1	4.93
C=Cn1cc(CN2CCC(c3ncc(Cl)cc3S(C)(=O)=O)CC2)c(C)n1	-5.42
Cn1cnnc1C1CCN(C(=O)CCOc2ccc(Cl)cc2)CC1	64.2
NC(=O)CN1CCC(c2noc3cc(F)ccc23)CC1	76.4
CCn1cc(S(=O)(=O)NC(=O)CCc2c[nH]c3ccccc23)cn1	57.5

Structure (SMILES)	Percent Effect [%]
COc1c(CNC2CCN(c3ncccn3)CC2)c(C(C)C)nn1C	1.66
N#Cc1cn[nH]c1NCc1cc(I)cc(I)c1O	3.89
Cn1ccnc1CN1CCN2C[C@H](Oc3ccccc3)C[C@H]2C1	2.44
CCC(CC)c1nnc(NC(=O)NC(C)Cn2cccn2)s1 (stereo unspecified)	69.6
CCCc1nnc(NC(=O)NC(C)Cn2cccn2)s1 (stereo unspecified)	-6.24
Cc1cc(CN2CCN(C(=O)NCc3ccoc3)CC2)no1	-3.89
c1ccc(O[C@@H]2CC[C@H]3[C@H]2OCCN3Cc2ccsc2)nc1	8.46
c1cnnc(N2CCCC(NCc3nc(-c4cccs4)no3)C2)c1 (stereo unspecified)	-1.29
Cn1nc(C#N)c2c1CN(C(=O)c1ccnnc1)CCC2	4.65
CCN(c1ccc(C(=O)N2CCCC2c2cnn(C)c2)cn1)C(C)C (stereo unspecified)	64.8
Cc1ncsc1CN1C[C@@H]2COC[C@]2(C(=O)NCC2CC2)C1	0.881
Cc1ccc(O)c(CNc2cccc(OCCF)c2)n1	-4.08
Fc1ccccc1CO[C@@H]1C[C@H]2CN(c3ncccn3)CCN2C1	-4.64
CNC(=O)c1nc(CN2CCOC(C(F)(F)F)C2)no1 (stereo unspecified)	69.6
Cc1ccc(CN(C)C(=O)CN2CCCC(Cn3cncn3)C2)cc1 (stereo unspecified)	11.8
O=C(O)CCCC(=O)N1CCC(c2noc3cc(F)ccc23)CC1	1.46
CCc1noc(CN2CCN(c3nccs3)CC2)n1	71.8
CCn1nnnc1-c1cccc(NCc2nc(C)ccc2O)c1	-6.59
Cn1cc(CN2CC[C@H]3OCC[C@@H](C(=O)NCc4ccco4)[C@@H]3C2)cn1	0.83
CC(C)CC(=O)N1C[C@H]2CCCN(S(=O)(=O)c3ccc(Cl)s3)[C@H]2C1	-3.18
Cn1ccnc1CN1C(=O)CO[C@H]2CN(Cc3ccc(F)c(F)c3)C[C@H]21	2.2
O=C(c1ccno1)N1CCN2C(=O)N(Cc3ccc(F)cc3)C[C@H]2C1	0.0753
